Assay outcomes as filed in PubChem.
Shown are actives, neighbours in structure and some others; about 3.9% of the full set was active somewhere.
Wnt act: Wnt/beta-catenin pathway activation; Wnt/beta-catenin reporter cell assay, activator, plate reader; activation, % at 9.35 µM; 1.2% of 300,000 active; in the data active = activation above about 30%, passing the limit was not always enough; inconclusive = no clear call, values can overlap the other calls
HSF-1 act: increases HSF-1 driven luciferase reporter signal; NIH3T3-HGL HSF-1 luciferase reporter, MG132, 8 h; 100% = twice DMSO control signal; activation, % at 9 µM; 1.7% of 300,000 active; AID 504408;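 active = mean replicate activation of at least 50% with a set share of replicates each reaching 50%; inconclusive = only one of those two conditions met; inactive = mean below 50% and too few replicates reaching it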
esBAF inh: blocks esBAF chromatin remodeling in mouse ES cells. AID 602393. reporter increase, % at 12.5 µM. Bmi1-luciferase knock-in reporter, 24 h; 100% = twice the neutral-well signal. 2% of 350,000 active; in the data active = activation above about 40%; inconclusive = no clear call, values can overlap the other calls;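 also: a rise in the Bmi1 reporter signal indicates esBAF inhibition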
MITF TRPM1 HTS: activators of MITF-driven TRPM1 promoter activity in SK-MEL-5 cells | SK-MEL-5 TRPM1-promoter luciferase, 24 h; % of positive control, neutral wells = 0 | activation, % at 12.5 µM | 0.75% of 300,000 active | AID 588334;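 active = mean activation of at least 80% with every replicate also reaching 80%; inconclusive = mean reaches 80% but some replicate falls short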
HSF1 inhib: HSF1 inhibition | NIH3T3-HGL HSE-luciferase, MG132-induced, luminescence 8 h; stronger effect = lower value | activity change, negative = inhibition, % at 7.5 µM (by protocol) | AID 2098 | 0.77% of 300,000 active;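 active = more than half of replicate wells show activity change below -50%, luminescence cut by over half; inconclusive = some wells, but at most half, below -50%; inactive = no replicate well below -50%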;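 also: luciferase reports HSF-1 transcriptional activity via heat shock element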
Of the large screens only hits and unclear results are named; the others gave an inactive call; ! = repeats disagree.

O=C(Nc1nnc(SCCN2CCOCC2)s1)C1CC(=O)N(c2ccccc2)C1 (stereo unspecified)	none
COc1ccccc1C(=O)NCCC(=O)NC1CCCCC1C (stereo unspecified)	none
COc1ccc(NC(=O)c2cc(F)c(F)cc2Cl)cc1Cl	esBAF inh 52
CCCn1c(SCc2ccccc2)nc2c1c(=O)[nH]c(=O)n2C	none
CCN(CC)c1ccc(/C=N\NC(N)=O)cc1	none (no result: esBAF inh)
COc1cc(/C=C(/C#N)C(=O)Nc2ccccc2)ccc1OCc1ccc(C(=O)O)cc1	none
Cc1nc2ccccc2n1CC(O)COCC1CC=CCC1 (stereo unspecified)	HSF-1 act 87 (no result: Wnt act)
O=[N+]([O-])c1ccc2cn(-c3ccccc3)nc2c1	esBAF inh 61
CC=Cc1ccc2n(c1=O)C[C@H]1[C@H](CO)[C@@H](C(=O)NCCc3cn(C)cn3)N(C(=O)C3CCC3)[C@@H]21 (mixture of isomers)	none (no result: Wnt act, HSF-1 act, MITF TRPM1 HTS, HSF1 inhib)
On1c(-c2ccccc2)nc2ccccc21	none (no result: esBAF inh)
Cc1ccc(/C=C/C(=O)Nc2nccs2)o1	HSF-1 act 62.3, esBAF inh 59.9
CCCNC(=O)N1C[C@@H](C)[C@@H](OC)CN(C)C(=O)c2ccc(NS(=O)(=O)CC(F)(F)F)cc2OC[C@H]1C	none (no result: Wnt act, HSF-1 act, MITF TRPM1 HTS, HSF1 inhib)
COc1ccccc1NC(=O)C(=O)c1cn(CC(=O)N2CCOCC2)c2ccccc12	esBAF inh inconclusive, MITF TRPM1 HTS inconclusive
CCc1cccc(NC(=O)Nc2cccs2)c1	HSF-1 act 133, esBAF inh 59 (no result: Wnt act)
C/C(=N\Nc1ccccn1)c1ccc(C(C)C)cc1	esBAF inh 63.9, MITF TRPM1 HTS 125.1
C/C(=N\OCc1ccc(C#N)cc1)c1ccccc1	HSF-1 act inconclusive, MITF TRPM1 HTS 88 (no result: esBAF inh)
Cc1noc(C(=O)Nc2ccc(F)c(Cl)c2)c1Cl	esBAF inh 49
C/C=C/c1ccc([C@@H]2[C@@H](C#N)N(C(=O)NC3CCCCC3)[C@@H]2CO)cc1	none (no result: Wnt act, HSF-1 act, MITF TRPM1 HTS, HSF1 inhib)
O=C(Nc1ccc2nn(-c3ccccc3)nc2c1)c1ccco1	HSF-1 act 54, esBAF inh 62 (no result: Wnt act, MITF TRPM1 HTS)
CCn1nc(C)c(/C=N/NC(=O)c2c[nH]c3ccccc23)c1C	HSF1 inhib -70 (no result: esBAF inh)
COc1ccc(-c2n[nH]c(C)c2-c2ccc(Cl)cc2)c(O)c1	none (no result: Wnt act, esBAF inh)
CC1(C)CC(=O)c2c(O)cc(OCc3ccc(Br)cc3)cc2O1	esBAF inh 67, MITF TRPM1 HTS 87
COCC#Cc1cnc2c(c1)C(=O)N([C@H](C)CO)C[C@@H](C)[C@@H](CN(C)C)O2	none (no result: Wnt act, HSF-1 act, MITF TRPM1 HTS, HSF1 inhib)
COc1ccc(NC(=O)N(C)C[C@@H]2Oc3c(NS(=O)(=O)c4cccs4)cccc3C(=O)N([C@H](C)CO)C[C@H]2C)cc1	none (no result: Wnt act, HSF-1 act, MITF TRPM1 HTS, HSF1 inhib)
S=c1[nH]nc(-c2ccccc2)n1/N=C/c1ccc(-c2ccccc2Cl)o1	HSF-1 act 151 (no result: Wnt act, esBAF inh)
CCC(C)C(NC(=O)c1ccccc1NC(=O)c1ccc(C)cc1)C(=O)O (stereo unspecified)	none (no result: esBAF inh)
O=C(Nc1ccc(-c2nc3cccnc3s2)cc1)C1CCCO1 (stereo unspecified)	HSF1 inhib -59 (no result: MITF TRPM1 HTS)
Cc1ccc(Nc2nnc(SCC(=O)Nc3cccc(S(=O)(=O)NC4=NCCCCC4)c3)s2)cc1	HSF-1 act 86
COc1cccc(/C=C/C(=O)c2ccc(C)c([N+](=O)[O-])c2)c1	none (no result: esBAF inh)
Cc1nnc(SCC(=O)c2ccc(Cl)cc2)n(N)c1=O	Wnt act 43 (no result: HSF-1 act, esBAF inh, HSF1 inhib)
O=C(O)c1ccc(-n2ncc3c2/C(=C\c2cccc([N+](=O)[O-])c2)CC3)cc1	esBAF inh 92, MITF TRPM1 HTS 113 (no result: HSF-1 act, HSF1 inhib)
COc1ccc(S(=O)(=O)N(C)C[C@H]2OCc3ccccc3-c3ccccc3C(=O)N([C@@H](C)CO)C[C@H]2C)cc1	none (no result: Wnt act, HSF-1 act, MITF TRPM1 HTS, HSF1 inhib)
CC(C)(C)c1cc(NCCCn2ccnc2)n2ncc(-c3ccccc3)c2n1	Wnt act 53 (no result: esBAF inh, MITF TRPM1 HTS)
O=C(Nc1ccc(F)c(Cl)c1)c1cccnc1	none (no result: MITF TRPM1 HTS)
C[C@@H]1CN([C@H](C)CO)C(=O)c2cc(NC(=O)Cn3cnnn3)ccc2O[C@H]1CN(C)Cc1ccccc1	none (no result: Wnt act, HSF-1 act, MITF TRPM1 HTS, HSF1 inhib)
O=C(N[C@H]1CC[C@H](CCNC(=O)C2CCCC2)O[C@@H]1CO)c1ccncc1	none (no result: Wnt act, HSF-1 act, MITF TRPM1 HTS, HSF1 inhib)
Cc1cccc(C(=O)NCCc2ccccc2)c1	Wnt act inconclusive, MITF TRPM1 HTS 104.5
Cc1nc([N+](=O)[O-])c(Sc2nc3ccccc3n2C)n1Cc1ccccc1	HSF-1 act 79.4 (no result: Wnt act, esBAF inh)
CCCc1cc(C(N)=O)c(NC(=O)C2CCCO2)s1 (stereo unspecified)	none (no result: Wnt act)
CN(C)CC(=O)N[C@@H]1C=C[C@@H](CC(=O)NCc2ccc(Cl)cc2)O[C@@H]1CO	none (no result: Wnt act, HSF-1 act, MITF TRPM1 HTS, HSF1 inhib)
C[C@@H]1CN([C@H](C)CO)C(=O)c2ccccc2-c2ccccc2CO[C@@H]1CN(C)C(=O)Nc1ccnc(N2CCOCC2)c1	none (no result: Wnt act, HSF-1 act, MITF TRPM1 HTS, HSF1 inhib)
CN(C[C@@H]1[C@@H](c2ccccc2)[C@H](CO)N1C(=O)C1CC1)C(=O)c1ccccn1	none (no result: Wnt act, HSF-1 act, MITF TRPM1 HTS, HSF1 inhib)
O=C(Nc1nccs1)c1sc2cc(Cl)ccc2c1Cl	Wnt act 76, HSF-1 act 56, esBAF inh 57 (no result: MITF TRPM1 HTS)
C[C@@H]1CN([C@@H](C)CO)C(=O)c2cc(NS(=O)(=O)c3cn(C)cn3)ccc2O[C@@H](C)CCCCO[C@@H]1CN(C)Cc1ccc2c(c1)OCO2	none (no result: Wnt act, HSF-1 act, MITF TRPM1 HTS, HSF1 inhib)
